# Screen size: about 48,000 compounds; about 13,000 (27%) showed an effect of 50% or more. This is one part of the list.
# Test system: Wolbachia pipientis
# Assay: Anti-Wolbachia Cell-Based Screen
# Format: functional
# Parameters: scale not given: in the data most compounds retested in dose-response had high values
# Conditions: 5 µM
row,SMILES,Percent Effect
1,CCOCC1CN(C(=O)COc2ccccc2)Cc2cn(C)nc21 (stereo unspecified),-5.674%
2,Cn1c(CN2CCOCC2)cc(=O)c(O)c1CN1CCOCC1,102.7%
3,CCc1nc(CC(=O)N2CCCC2c2c(C)nn(C)c2OC)cs1 (stereo unspecified),118.7%
4,O=S(=O)(C1CC1)N1CCC2(CC1)COC(COc1ccccn1)C2 (stereo unspecified),3.051%
5,CCCC(=O)N1CCCCC1c1nc(N(C)C)ncc1-c1cc(C)no1 (stereo unspecified),132.6%
6,NC1(c2nc(-c3ccccc3)cc(=O)[nH]2)CCCC1,-3.244%
7,Cn1cc(CCCNS(=O)(=O)N2CCCC2c2ccco2)cn1 (stereo unspecified),-2.203%
8,COc1ccccc1CN(Cc1cccnc1)Cc1nccs1,-55.96%
9,CC(C)C(=O)NS(=O)(=O)c1ccc2c(c1)N(C)CCC2,-5.146%
10,Cc1nc(NC(=O)c2c(-n3cnnn3)sc3c2CCC3)sc1C,89.24%
11,CCN(CC)C1CCN(c2nccc(C3CCCC3)n2)C1 (stereo unspecified),2.281%
12,CN(C)C1CC2(CCN(C(=O)c3csnn3)CC2)c2ccccc21.O=C(O)C(F)(F)F (stereo unspecified),-2.029%
13,Cl.NC(=O)C1CNCCN1C(=O)COc1ccccc1 (stereo unspecified),142%
14,COc1cccc(C(=O)NCc2ccccc2S(=O)(=O)N(C)CCO)c1,1.796%
15,Cc1nc(CN2CCC(CNC(=O)CCC3CCCC3)CC2)oc1C,-6.137%
16,CCSc1ncc(CN2C[C@H]3CC[C@@H]2CN(C2CCOCC2)C3)cn1,15.93%
17,Cc1cc(NC(=O)CN2CCCC(Cn3cncn3)C2)on1 (stereo unspecified),0.4633%
18,Cn1nccc1-c1nc2c(cc1C(=O)O)CCN(CC1CC1)CC2,-6.641%
19,COc1cccc(F)c1CN1CCC(c2nccc(C)n2)C1 (stereo unspecified),140.3%
20,COc1ccc(C2CCN(C(=O)c3ncccc3OC(C)C)C2)cc1 (stereo unspecified),4.794%
21,Fc1cccc(CN2CCN(Cc3cscn3)CC2)c1,-6.647%
22,c1cncc(NCCCNC2CCSC2)c1 (stereo unspecified),8.573%

row,SMILES,Percent Effect
1,O=C(Nc1ccc(F)cc1F)Nc1c[nH]c(=O)[nH]c1=O,-7.625%
2,CN(Cc1n[nH]c(=O)n1CCc1ccccc1F)S(C)(=O)=O,-6.047%
3,CC(C)c1nc2n(n1)CC(NCc1cc3ccccc3o1)CC2 (stereo unspecified),-25.06%
4,CS(=O)(=O)CCN(CCc1cccc(F)c1)C1CC1,102.8%
5,Cc1cc(-c2nn(C)c(Cl)c2CN2CCCCC(N)C2)no1 (stereo unspecified),-8.809%
6,Cc1cc(CN2CCN(c3ccc4nncn4n3)C(C)C2)on1 (stereo unspecified),105.9%
7,CN1CCN(CCCNC(=O)C2CCCCC2)CC1,-13.83%
8,O=C(NC1CC1)C1CCN(c2nc3nc[nH]c(=O)c3s2)CC1,99.33%
9,Cc1ccc(CN2CCC3(C2)C(=O)N(CC(C)C)c2ccccc23)s1 (stereo unspecified),8.577%
10,CC(C)N1CCCC(CN(C)c2ccc(Cn3ccnc3)cn2)C1 (stereo unspecified),-1.53%
11,Cc1cc(CN(C)c2nc(-c3ccccn3)nc3c2CCNCC3)n[nH]1,-2.668%
12,O=C1CC(c2cccc(O)c2)c2sc(C(=O)O)c(-c3ccccc3)c2N1 (stereo unspecified),10.05%
13,COc1cccc(N2CC3(CCN(Cc4nccn4C)C3)CC2=O)c1.O=C(O)C(F)(F)F (stereo unspecified),13.06%
14,Cc1ncsc1CNC(=O)N(Cc1ccccc1)CC(C)(C)O,-10.76%
15,CC(C)CCN(C(=O)c1cccc(NC(N)=O)c1)C1CC1,-12.61%
16,Brc1cnc(NCCCOC2CCOCC2)nc1,-7.222%
17,Cc1ccccc1N1CCN(C(=O)CSc2ccncc2)CC1=O,-3.872%
18,CN(C(=O)c1ccncc1F)c1ccccc1S(C)(=O)=O,0.2118%
19,CN(C)[C@@H]1CN(Cc2ccccn2)C[C@H]1c1cn(C)c2ccccc12.Cl,130.6%
20,CN(c1ncnc2c1CCC2)C1CCCN(c2cccnn2)C1 (stereo unspecified),4.941%
21,CCC[C@@H]1CN(C(=O)Cc2sc(C)nc2C)C[C@H]1C(=O)O,9.333%
22,O=C(NC1CC1)c1cc2c(s1)CCN2C(=O)C1CC1,91.55%

row,SMILES,Percent Effect
1,CC(C)C(C)(C#N)NC(=O)Cn1cc(-c2ccccc2)cn1 (stereo unspecified),-4.052%
2,Cc1cc(C)cc(C(C)NC(=O)c2ccc(CS(C)(=O)=O)o2)c1 (stereo unspecified),-2.298%
3,CN(C)c1ncc(NC(=O)c2cccc(Nc3cnn(C)c3)c2)cn1,-2.232%
4,CCC[C@@H]1CN(C(=O)CCc2ccco2)C[C@H]1NS(C)(=O)=O,-2.62%
5,CN1C(=O)[C@H]2CC[C@@H]1CN(C(=O)c1nnc3n1CCCCC3)C2,10.69%
6,CCc1nc(C2CCCN(C(=O)c3ccc(Cl)cc3)C2)no1 (stereo unspecified),149.4%
7,CC1(C(=O)NCc2cccnc2Oc2ccc(F)c(F)c2)CCCNC1 (stereo unspecified),-1.745%
8,CCN(C)Cc1cccc(CNC(=O)CSCc2ccccn2)c1,99.73%
9,Cc1ccc(C(=O)N(C)Cc2csc(Br)c2)c(=O)[nH]1,125.8%
10,CC(C)NC(=O)c1cc(-c2ccc(S(C)(=O)=O)cc2)nc2c1cnn2C,95.41%
11,Cc1noc(C)c1C(=O)N1CCCN(C)c2ccc(Cl)cc21,90.03%
12,Cc1ccccc1OCC(=O)N1CC[C@]2(C[C@@H](OCC3CC3)CO2)C1,14.13%
13,Cc1nc2ccc(C(=O)N(CCC#N)CCC#N)cc2nc1C,-2.079%
14,CCn1cc(C(=O)NC2CCN(S(C)(=O)=O)CC2)c2ccccc21,-0.7206%
15,CCCC(=O)N1CC[C@@H]2[C@H](CC1)N(Cc1cccc(C)n1)CCS2(=O)=O.O=C(O)C(F)(F)F,0.2499%
16,CC(C)NC(=O)NC[C@H]1OC[C@@H](NCc2ccccc2O)[C@@H]1O,1.072%
17,CC(C)c1noc(Cn2ncn3cccc3c2=O)n1,-11.32%
18,CC(=O)N1CCC2(CC1)CC(Oc1ccccc1)CO2 (stereo unspecified),-5.824%
19,CCN(CC(=O)N(C)C)C(=O)c1cc(-c2cccc(Cl)c2)no1,-0.1751%
20,COCCn1cc(-c2cc(C(=O)N3CCCC3)c3ccccn23)nc1C,-3.651%
21,CCCN1CCC(Cc2noc(-c3[nH]cnc3C)n2)CC1,95.32%
22,COCCN1C[C@@H]2CN(c3cnccn3)C[C@@H]2C1=O,-23.71%

# From ChEMBL document CHEMBL3988442, “University of Dundee, Small-Polar-MMV Screening Library” (2021)
